Reference: ChEMBL document CHEMBL3988442, “University of Dundee, Small-Polar-MMV Screening Library” (2021)
For some assays here: Entries with a potency or affinity are not part of this list.

Columns and labels:
Set-up in all cases: scale not given: direction of the effect not stated beside the values
[1] = biological target: Protein translocase subunit SecA (Escherichia coli (strain K12)) (UniProt P10408); assay: Assay to Identify E. coli SecA ATPase Inhibitors; format: functional; settings: 30 µM
[2] = biological target: T1, Ubiquitin-activating enzyme e1, putative (Leishmania donovani (strain BPK282A1)) (UniProt E9BSI1); assay: Leishmania donovani Ubiquitin Activating Enzyme (LdE1); format: functional; settings: 30 µM
T1 sequence (whole entry): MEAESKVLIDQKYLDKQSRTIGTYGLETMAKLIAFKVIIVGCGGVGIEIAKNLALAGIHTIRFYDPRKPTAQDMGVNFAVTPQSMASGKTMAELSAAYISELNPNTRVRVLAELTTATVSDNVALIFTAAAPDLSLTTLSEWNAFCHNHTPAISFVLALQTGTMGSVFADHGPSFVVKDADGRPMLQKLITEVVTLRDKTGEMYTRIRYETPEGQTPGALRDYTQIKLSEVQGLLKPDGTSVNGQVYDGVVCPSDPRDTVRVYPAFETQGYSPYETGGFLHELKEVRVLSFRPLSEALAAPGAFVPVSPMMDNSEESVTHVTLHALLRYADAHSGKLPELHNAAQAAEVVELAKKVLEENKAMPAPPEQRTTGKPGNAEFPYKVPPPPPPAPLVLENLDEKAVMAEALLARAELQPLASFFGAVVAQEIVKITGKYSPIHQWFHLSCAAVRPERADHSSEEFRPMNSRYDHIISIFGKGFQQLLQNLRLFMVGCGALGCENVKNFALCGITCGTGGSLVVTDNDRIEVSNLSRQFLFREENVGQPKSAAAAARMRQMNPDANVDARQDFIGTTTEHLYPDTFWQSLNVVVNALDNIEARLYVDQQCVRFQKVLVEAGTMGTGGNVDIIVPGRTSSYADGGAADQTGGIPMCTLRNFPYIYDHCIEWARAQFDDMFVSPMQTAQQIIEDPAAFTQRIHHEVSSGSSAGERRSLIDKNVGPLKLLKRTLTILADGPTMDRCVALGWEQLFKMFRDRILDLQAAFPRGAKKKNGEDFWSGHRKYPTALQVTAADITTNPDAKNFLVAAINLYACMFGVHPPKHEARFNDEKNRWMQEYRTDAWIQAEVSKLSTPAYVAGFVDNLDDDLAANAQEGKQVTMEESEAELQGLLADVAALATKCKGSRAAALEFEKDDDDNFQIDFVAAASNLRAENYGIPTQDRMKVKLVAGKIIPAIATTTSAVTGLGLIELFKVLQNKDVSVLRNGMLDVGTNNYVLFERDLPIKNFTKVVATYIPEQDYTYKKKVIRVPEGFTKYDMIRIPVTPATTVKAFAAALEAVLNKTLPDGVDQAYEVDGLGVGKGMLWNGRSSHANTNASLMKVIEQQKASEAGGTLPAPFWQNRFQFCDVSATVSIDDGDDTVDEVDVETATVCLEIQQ

[3] = biological target: AMP-activated protein kinase, AMPK (Homo sapiens) (UniProt P54646+O43741+P54619+Q9UGJ0+Q9Y478+Q13131+Q9UGI9); assay: AMP-dependent Kinase enzyme assay. An in vitro enzyme assay that detects ADP turnover that is directly proportional to AMPK activity. This uses naive AMPK that is activated during the assay with MK-8722; format: functional; settings: 30 µM
[4] = biological target: Sialic acid-binding Ig-like lectin 9 (Homo sapiens) (UniProt Q9Y336); assay: Hs-Siglec9 ALPHAscreen SOP 20170721; settings: 10 µM
Trypanosoma cruzi = assay: Trypanosoma cruzi phosphomannomutase and mannose-1-phosphate guanylyltransferase assay; format: functional; settings: 10 µM
[5] = biological target: T2, Arginase-2, mitochondrial (Homo sapiens) (UniProt P78540); assay: in vitro enzyme assay to detect the production of urea directly proportional to the activity of Arginase II; format: functional; settings: 33.3 µM; note: in the data most compounds retested in dose-response had high values
T2 sequence (whole entry): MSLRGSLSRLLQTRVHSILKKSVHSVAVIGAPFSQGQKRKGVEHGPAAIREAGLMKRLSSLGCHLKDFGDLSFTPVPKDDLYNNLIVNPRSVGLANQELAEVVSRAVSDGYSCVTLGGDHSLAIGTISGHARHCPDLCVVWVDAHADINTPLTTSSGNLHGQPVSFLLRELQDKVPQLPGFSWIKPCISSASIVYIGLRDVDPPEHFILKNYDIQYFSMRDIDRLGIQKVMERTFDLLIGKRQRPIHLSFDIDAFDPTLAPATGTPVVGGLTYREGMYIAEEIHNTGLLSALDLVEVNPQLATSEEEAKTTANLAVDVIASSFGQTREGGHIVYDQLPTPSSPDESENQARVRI

[6] = biological target: T3, Proteasome subunit beta (Trypanosoma cruzi) (UniProt O96673); assay: Trypanosoma cruzi proteasome chymotrypsin-like activity (TcProtChymo) assay.; note: in the data most compounds retested in dose-response had high values; format: functional; settings: 9.37 µM
T3 sequence (whole entry): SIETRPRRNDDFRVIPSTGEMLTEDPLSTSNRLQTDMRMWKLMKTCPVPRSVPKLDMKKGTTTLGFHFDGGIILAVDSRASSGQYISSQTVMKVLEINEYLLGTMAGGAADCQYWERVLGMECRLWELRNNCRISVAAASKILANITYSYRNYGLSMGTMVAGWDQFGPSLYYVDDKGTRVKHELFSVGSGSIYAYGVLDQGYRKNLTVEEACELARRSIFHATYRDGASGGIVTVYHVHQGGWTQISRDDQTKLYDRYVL

Homo sapiens = organism: Homo sapiens; assay: To identify inhibition of the IFN signalling (Jak-Stat) pathway via expression of an eGFP reporter gene under the control of an IFN-stimulated response element (ISRE) containing MxA promoter.; format: functional; settings: 30 µM
[7] = biological target: T4, Tyrosyl-tRNA synthetase, putative (Trypanosoma cruzi (strain CL Brener)) (UniProt Q4DSP6); assay: Trypanosoma cruzi tyrosyl tRNA synthetase (TcYRS) _High Tyrosine SOP; format: functional; settings: 30 µM; note: in the data most compounds retested in dose-response had high values
T4 sequence (whole entry): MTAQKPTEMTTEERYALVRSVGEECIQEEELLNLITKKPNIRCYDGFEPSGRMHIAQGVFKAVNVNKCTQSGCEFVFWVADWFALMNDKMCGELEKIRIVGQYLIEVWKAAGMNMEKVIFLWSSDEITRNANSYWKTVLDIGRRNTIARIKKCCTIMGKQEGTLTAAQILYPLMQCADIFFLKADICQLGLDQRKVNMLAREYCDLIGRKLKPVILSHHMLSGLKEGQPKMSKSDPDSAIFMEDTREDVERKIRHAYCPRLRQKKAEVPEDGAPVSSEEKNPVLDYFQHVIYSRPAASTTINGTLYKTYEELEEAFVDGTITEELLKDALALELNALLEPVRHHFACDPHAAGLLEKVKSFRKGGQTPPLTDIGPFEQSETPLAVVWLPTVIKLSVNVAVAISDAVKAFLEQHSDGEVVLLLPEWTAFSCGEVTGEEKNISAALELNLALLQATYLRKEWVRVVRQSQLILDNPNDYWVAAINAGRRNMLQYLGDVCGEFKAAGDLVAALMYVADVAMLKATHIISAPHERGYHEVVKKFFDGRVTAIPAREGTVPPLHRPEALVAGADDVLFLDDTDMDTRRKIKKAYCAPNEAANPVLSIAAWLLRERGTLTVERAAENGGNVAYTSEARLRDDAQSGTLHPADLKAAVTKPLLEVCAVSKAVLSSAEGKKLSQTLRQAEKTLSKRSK

[8] = biological target: T4, Tyrosyl-tRNA synthetase, putative (Trypanosoma cruzi (strain CL Brener)); assay: Trypanosoma cruzi tyrosyl tRNA synthetase (TcYRS) SOP; format: functional; settings: 30 µM
[9] = biological target: Chromo domain-containing protein 1 (Saccharomyces cerevisiae (strain ATCC 204508 / S288c) (Baker's yeast)) (UniProt P32657); assay: ScCHD-1 Enzyme Inhibition Assay; format: functional; settings: 30 µM; note: in the data most compounds retested in dose-response had high values
Chromo domain-containing protein 1 (Saccharomyces cerevisiae (strain ATCC 204508 / S288c) (Baker's yeast)), sequence (P32657 whole entry, the tested form may be a part): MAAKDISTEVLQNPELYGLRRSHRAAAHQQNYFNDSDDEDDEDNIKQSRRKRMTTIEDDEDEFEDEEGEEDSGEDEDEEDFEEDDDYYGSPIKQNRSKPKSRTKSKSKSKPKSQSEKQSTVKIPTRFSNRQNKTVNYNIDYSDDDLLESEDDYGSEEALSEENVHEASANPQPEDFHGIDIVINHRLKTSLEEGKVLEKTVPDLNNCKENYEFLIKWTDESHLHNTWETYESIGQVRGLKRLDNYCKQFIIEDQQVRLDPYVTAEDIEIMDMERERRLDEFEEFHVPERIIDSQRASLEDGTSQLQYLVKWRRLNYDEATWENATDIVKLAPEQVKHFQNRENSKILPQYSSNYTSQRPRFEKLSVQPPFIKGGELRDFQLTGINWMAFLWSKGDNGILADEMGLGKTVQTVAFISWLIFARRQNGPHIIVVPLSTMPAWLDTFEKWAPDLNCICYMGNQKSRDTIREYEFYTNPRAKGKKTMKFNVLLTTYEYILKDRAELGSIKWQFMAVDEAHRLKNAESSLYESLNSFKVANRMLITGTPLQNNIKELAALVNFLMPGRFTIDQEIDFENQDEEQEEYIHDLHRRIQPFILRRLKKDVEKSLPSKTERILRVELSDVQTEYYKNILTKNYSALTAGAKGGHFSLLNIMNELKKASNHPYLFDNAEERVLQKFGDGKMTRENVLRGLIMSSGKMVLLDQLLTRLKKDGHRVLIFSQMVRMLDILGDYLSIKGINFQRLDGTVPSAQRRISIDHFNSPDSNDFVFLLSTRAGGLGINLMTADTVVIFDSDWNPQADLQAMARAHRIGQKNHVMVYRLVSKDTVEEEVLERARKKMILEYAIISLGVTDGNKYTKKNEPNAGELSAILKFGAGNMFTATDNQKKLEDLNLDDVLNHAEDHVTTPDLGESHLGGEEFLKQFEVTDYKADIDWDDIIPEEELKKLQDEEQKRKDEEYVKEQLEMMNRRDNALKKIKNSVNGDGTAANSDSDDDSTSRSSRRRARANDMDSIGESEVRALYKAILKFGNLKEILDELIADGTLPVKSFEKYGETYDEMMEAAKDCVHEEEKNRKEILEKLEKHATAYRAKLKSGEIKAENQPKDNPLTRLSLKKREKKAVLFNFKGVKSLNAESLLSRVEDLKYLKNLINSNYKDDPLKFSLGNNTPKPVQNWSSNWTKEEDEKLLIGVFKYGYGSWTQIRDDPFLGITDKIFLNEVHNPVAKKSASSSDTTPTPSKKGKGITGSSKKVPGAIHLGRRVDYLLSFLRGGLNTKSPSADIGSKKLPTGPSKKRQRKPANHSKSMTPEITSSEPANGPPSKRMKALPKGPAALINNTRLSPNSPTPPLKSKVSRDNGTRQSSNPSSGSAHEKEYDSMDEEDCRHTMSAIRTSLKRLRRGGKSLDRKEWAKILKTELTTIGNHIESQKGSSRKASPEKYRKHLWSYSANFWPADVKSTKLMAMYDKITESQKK

Protein translocase subunit SecA (Escherichia coli (strain K12)), sequence (P10408 whole entry): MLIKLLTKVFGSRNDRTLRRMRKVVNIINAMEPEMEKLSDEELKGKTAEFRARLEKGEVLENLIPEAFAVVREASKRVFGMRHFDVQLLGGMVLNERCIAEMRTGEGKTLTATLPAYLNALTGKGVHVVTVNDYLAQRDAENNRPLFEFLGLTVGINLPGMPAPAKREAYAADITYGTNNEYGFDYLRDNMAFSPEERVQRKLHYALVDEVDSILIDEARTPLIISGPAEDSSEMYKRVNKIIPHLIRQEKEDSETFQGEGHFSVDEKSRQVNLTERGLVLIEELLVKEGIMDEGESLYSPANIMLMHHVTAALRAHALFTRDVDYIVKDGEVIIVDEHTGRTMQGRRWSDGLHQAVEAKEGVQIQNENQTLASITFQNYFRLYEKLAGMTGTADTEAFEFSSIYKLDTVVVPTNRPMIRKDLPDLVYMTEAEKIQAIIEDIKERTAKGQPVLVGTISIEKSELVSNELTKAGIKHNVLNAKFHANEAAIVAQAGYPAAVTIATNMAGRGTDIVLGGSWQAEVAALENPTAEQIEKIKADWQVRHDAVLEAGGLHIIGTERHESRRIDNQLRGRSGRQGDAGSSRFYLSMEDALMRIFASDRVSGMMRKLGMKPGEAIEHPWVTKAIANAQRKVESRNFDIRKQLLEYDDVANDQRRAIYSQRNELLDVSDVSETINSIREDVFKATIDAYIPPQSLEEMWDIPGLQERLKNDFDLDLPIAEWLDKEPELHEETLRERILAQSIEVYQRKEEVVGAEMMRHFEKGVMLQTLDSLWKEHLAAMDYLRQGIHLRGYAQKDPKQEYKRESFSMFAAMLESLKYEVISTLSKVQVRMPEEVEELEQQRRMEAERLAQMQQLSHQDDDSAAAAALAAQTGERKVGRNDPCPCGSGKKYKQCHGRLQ
Sialic acid-binding Ig-like lectin 9 (Homo sapiens), sequence (Q9Y336 whole entry): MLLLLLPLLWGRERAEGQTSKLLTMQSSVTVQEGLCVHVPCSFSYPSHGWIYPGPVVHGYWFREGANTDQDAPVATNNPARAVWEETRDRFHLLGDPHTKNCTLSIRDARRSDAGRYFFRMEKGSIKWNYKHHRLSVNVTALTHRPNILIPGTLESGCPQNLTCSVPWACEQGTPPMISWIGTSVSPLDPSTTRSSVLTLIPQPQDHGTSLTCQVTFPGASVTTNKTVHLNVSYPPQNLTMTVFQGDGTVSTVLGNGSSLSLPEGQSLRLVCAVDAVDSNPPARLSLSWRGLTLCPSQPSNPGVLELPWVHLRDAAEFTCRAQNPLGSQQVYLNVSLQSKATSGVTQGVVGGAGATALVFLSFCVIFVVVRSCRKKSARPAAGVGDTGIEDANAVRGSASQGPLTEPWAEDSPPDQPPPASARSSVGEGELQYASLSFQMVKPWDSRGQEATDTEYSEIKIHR

| SMILES | Percent Effect [1] [%] | Percent Effect [2] [%] | Percent Effect [3] [%] | Percent Effect [4] [%] | Percent Effect (Trypanosoma cruzi) [%] | Percent Effect [5] [%] | Percent Effect [6] [%] | Percent Effect (Homo sapiens) [%] | Percent Effect [7] [%] | Percent Effect [8] [%] | Percent Effect [9] [%] |
| --- | --- | --- | --- | --- | --- | --- | --- | --- | --- | --- | --- |
| O=C(C1CCC1)N1CCN(c2snc3ccccc23)CC1 | -4.56 | 1.27 | 21 | -7.26 | -0.718 | 9.25 | 5.83 | 25.3 | -4.17 | -12.7 | -2 |
| COCCO[C@@H]1CCN(Cc2csc(C)n2)[C@H]1Cc1ccccc1 | -2.84 | -5.41 | -0.151 | -7.92 | -3.03 | -1.24 | -1.29 | 8.8 | 1.07 | -1.24 | -1.36 |
| Cn1ccc(CN2CCC(Oc3ccccc3)CC2)cc1=O | -4.18 | 18.2 | -0.911 | 1.02 | -1.69 | -0.356 | 4.05 | -2.92 | 11.7 | 24.4 | -10.1 |
| Cc1cccc(OCCNC(=O)CN2CCCC2Cn2cccn2)c1 (stereo unspecified) | -2.54 | -5.26 | -4.16 | 6.34 | 4.95 | -4.32 | -0.931 | -9.42 | 5.42 | 11.1 | -3.56 |
| COc1ccc(-n2ccc(C(=O)N3CCN(C)CC3C)n2)cc1 (stereo unspecified) | -5.91 | 10.4 | 5.54 | 7.32 | 0.374 | -0.712 | -0.676 | 3.45 | 8.74 | 14.6 | -5.54 |
| Cc1occc1C(=O)N1CCc2c(COCC3CC3)cncc2C1 | -1.99 | 18.9 | -0.121 | -6.57 | 3.03 | 7.96 | 26.8 | 13.8 | 10.8 | 20.5 | -0.136 |
| COc1ccc(C(=O)NS(=O)(=O)c2cncc(Br)c2)cc1OC | -6.13 | -5.41 | -4.05 | 9.13 | -2.51 | 0 | 2.07 | 24.4 | 2.65 | 0 | -1.34 |
| CC(=O)Nc1nc(C2CCN(C(C)=O)CC2)cs1 | 0.424 | 8 | 6.04 | -0.593 | -4.33 | 0.699 | 11.2 | 4.06 | 6.38 | 6.41 | -3.5 |
| CCc1noc(C2CCCCN2C(=O)c2nnc3ccccc3n2)n1 (stereo unspecified) | -4.1 | 9.33 | -3.18 | -0.0891 | 3.54 | -7.57 | 14.6 | -16.9 | 11.6 | 17.9 | -14.2 |
| COc1ccccc1C1CNC(=O)c2nc(-c3ncc[nH]3)[nH]c2C1 (stereo unspecified) | -0.895 | 16.2 | -2.89 | 12.1 | 7.14 | 4.29 | 14.3 | 20.7 | 14.3 | 29.3 | -3.23 |
| CN(C)S(=O)(=O)c1ccc(OCCNCCn2cccn2)cc1 | -6.54 | 1.27 | 2.35 | -1.53 | -1.13 | 1.5 | 5.15 | 11.8 | -1.04 | -12.7 | -41.4 |
| CN1CCCc2cc(CNC(=O)c3ccncc3)ccc21 | -3.56 | 19 | 22.6 | -0.0483 | 1.54 | -1.94 | 21.4 | 28.5 | 2.08 | 17.7 | -25.8 |
| Cn1cc(Cl)cc1C(=O)N1CCN(Cc2ccsc2)CC1 | -0.357 | 5.26 | 5.58 | -5.04 | 4.13 | 0.766 | -1.67 | -2.56 | 2.45 | 4.88 | -0.287 |
| CCCc1n[nH]c(C2CN(C(=O)c3ccco3)CCO2)n1 (stereo unspecified) | -3.05 | 0 | 2.64 | -8.28 | -1.03 | 2.52 | 8.71 | -11.3 | 0.493 | -1.24 | 13.1 |
| CNC(=O)c1cccc(NC(=O)Cn2nc(-c3cccs3)oc2=O)c1 | -8.44 | 13.5 | 133 | 18.8 | 9.38 | -0.924 | 4.13 | -0.599 | 6.93 | 13.4 | -2.88 |
| Cc1cc(CN2CCN(CC(O)C(C)(C)C)CC2)no1 (stereo unspecified) | 0.683 | 15.2 | -2.9 | 10.4 | 4.63 | 1.52 | 4.83 | 14.7 | 5.42 | 16.5 | -5.62 |
